Source: PubChem BioAssay (The Scripps Research Institute Molecular Screening Center)
This is one part of a sample in which hits are shown more often than they occur.
TTR transcr act = TTR transcription activators in neuroblastoma reporter cells, primary screen, cell-based, luminescence, SH-SY5Y, TTR promoter Gaussia luciferase; 100% = recombinant luciferase protein wells; activation, % at 16.7 µM; hit rate 1.3% among 92,000; AID 1117267, 2014;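 active = activation above the mean of all tested compounds plus 3 SD, cut at about 9.5% in these data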;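 note: cells exposed to compounds for one day before reading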
HuH7 TTR inh = TTR promoter reporter inhibitors in hepatoma cells, counter-screen for TTR transcription activator project, cell-based, luminescence, HuH7 hepatoma; shares compounds with TTR transcr act; HuH7 TTR promoter-Gaussia luciferase reporter; inhibition, % at 16.7 µM; hit rate 4% among 1,100; AID 1117279, 2014;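 active = average inhibition above the solvent-only control wells' mean plus 3 SD, cut at about 15% in these data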;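 note: inhibitors lower well luminescence so higher value means more inhibition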
TTR up confirm = TTR transcription activators, retest, confirmation, cell-based, luminescence, SH-SY5Y, triplicate; shares compounds with TTR transcr act; SHSY5Y TTR promoter Gaussia luciferase; 100% = purified Lucia enzyme wells, no cells; AID 1117280, 2014; 1,100 tested, under 10 active; activation, % at 16.7 µM;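 active = mean activation above a set limit taken from the earlier primary screen, cut at about 11% in these data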
Each line names hits and unclear results; the compound was inactive in the other large screens (follow-up assays come after a bar, where shown).

Cc1cc(NC(=O)C23CC4CC(C2)CC(n2cnc([N+](=O)[O-])n2)(C4)C3)no1	none
CSc1ccc(CNCC(O)c2ccccc2)cc1 (stereo unspecified)	none
COc1ccccc1N(CC(=O)NCC1CCCO1)C(=O)CNS(=O)(=O)c1ccc(C)cc1 (stereo unspecified)	TTR transcr act 13 | HuH7 TTR inh inactive | TTR up confirm inactive
CCOC(=O)Cc1csc(NC(=O)CSc2nnc(-c3ccc(NS(=O)(=O)CC)cc3)o2)n1	none
CCC[C@H]1[C@@H](NC(=O)/C=C/c2ccccc2)CC[C@@]23CCCN2C(=O)CCC[C@@H]13	none
O=C(Cn1c(=O)c2cccn2c2cccnc21)NCCCN1CCN(c2ccc(Cl)cc2)CC1	none
Cc1cc(N2CCN(C)CC2)nc2ccc(NC(=S)N3CCCCCC3)cc12	TTR transcr act 9.7 | HuH7 TTR inh inactive | TTR up confirm inactive
N#CN1CCC(NS(=O)(=O)c2ccc(F)cc2)C1 (stereo unspecified)	none
Cc1ccsc1C(=O)Nc1nnc(-c2ccco2)o1	TTR transcr act 16 | HuH7 TTR inh inactive | TTR up confirm inactive
Cc1nc(NS(=O)(=O)c2ccccc2)sc1C(=O)N/N=C/c1ccccc1	none
C[C@H]1[C@@H](OC(=O)NCc2ccc(C(F)(F)F)cc2)CC[C@@]23CCCN2C(=O)CCC[C@@H]13	none
c1ccc(Cn2ccc3ccc(-c4ccc5ccn(Cc6cccc(-c7ccsc7)c6)c5c4)cc32)cc1	none
COC(=O)C[C@H]1CC[C@@H]2[C@H](COc3ccc(NC(=O)c4cccc(Cl)c4)cc3C(=O)N2C)O1	none
O=C(O)c1ccc(-n2nnnc2SCc2ccccc2F)cc1	none
CC(C)(N[C@@H](Cc1c[nH]c2ccccc12)C(=O)NCC(c1ccccc1)c1ccccc1)C(=O)NC1CCCCC1	none
Cc1ccc(-c2nnc(NC(=O)COc3ccc(F)cc3Cl)o2)cc1C	none
CCCCOCCCNC(=O)C[C@H]1C[C@@]2(C(=O)OC)C(=C[C@H](COCc3ccccc3)O[C@@H]2C)N(Cc2ccc(Cl)cc2Cl)C1=O	none
C[C@H]1CCCN1c1ccc2c(c1)O[C@@H]1CCN(C1)S2(=O)=O	none
CC(=O)c1ccc(-c2cc(C(C)=O)c3n(c2=O)CCC3)cc1	none
CCN1CCN(Cc2ccc(NC(=O)c3ccc(C)c(NC(=O)c4nccn4C)c3)cc2C(F)(F)F)CC1	TTR transcr act 11 | HuH7 TTR inh inactive | TTR up confirm inactive
COC(=O)[C@]12C[C@H](CC(=O)N3CCN(C(=O)c4ccco4)CC3)C(=O)N(Cc3ccc4c(c3)OCO4)C1=C[C@H](C(C)C)O[C@@H]2C1CC1	none
COC(CNC(=O)[C@H](Cc1c[nH]c2ccccc12)NC1(C(=O)NC(c2ccccc2)c2ccccc2)CCCCC1)OC	none
COCC(=O)N(C)c1nnc(-c2cnc(C)cn2)s1	TTR transcr act 9.7 | HuH7 TTR inh inactive | TTR up confirm inactive
c1ccc(-c2nnc(-c3ccccn3)c(-c3ccccn3)n2)nc1	none
O=C(Nc1ccc([N+](=O)[O-])cc1)NN1CCCCCC1	none
CCOc1ccc(OCC)c(NC(=O)C2CCCN(C(=O)c3ccc(Cl)cc3)C2)c1 (stereo unspecified)	TTR transcr act 11.0 | HuH7 TTR inh inactive | TTR up confirm inactive
CS(=O)(=O)N1N=C(c2ccco2)CC1c1ccc(Br)cc1 (stereo unspecified)	TTR transcr act 18 | HuH7 TTR inh inactive | TTR up confirm inactive
Cc1ccc(S(=O)(=O)N2c3ccccc3C[C@H]2CCC(=O)c2ccccc2)cc1	none
CNC(=O)CCc1nc(-c2ccc(C(C)C)cc2)no1	none
Cc1c(-c2nc(-c3cccnc3)no2)cccc1[N+](=O)[O-]	none
N#CN1CCC(NS(=O)(=O)c2cccc(C(F)(F)F)c2)CC1	none
O=S1(=O)c2ccc(N3CCCC3)cc2Oc2ccccc2CN1Cc1cn(Cc2ccc(F)cc2)nn1	none
Cc1cc(C(=O)O)c(C)n1Cc1ccncc1	none
COc1cc(C(=O)NC(C)c2cccc3ccccc23)cc(OC)c1OC (stereo unspecified)	TTR transcr act 18 | HuH7 TTR inh inactive | TTR up confirm inactive
O=C(c1cccc(F)c1)n1ccc2ccc(-c3ccc4ccn(Cc5ccccc5)c4c3)cc21	none
O=c1cc(N2CCN(c3cccc(C(F)(F)F)c3)CC2)[nH]c(=O)n1-c1ccccc1	none
CCc1ccc(CCNC(=O)OC2CC3CC2[C@H]2CCCCN2[C@H]3Cc2ccccc2)cc1 (stereo partly specified)	none
C[C@H]1[C@@H](NC(=O)Cc2ccsc2)CC[C@@]23CCCN2C(=O)CCC[C@@H]13	none
COc1cccc(CNc2ccc(F)c(Cl)c2)c1O	TTR transcr act 13 | HuH7 TTR inh inactive | TTR up confirm inactive
Cc1ccccc1Cn1cc(COC(=O)N(C)Cc2ccccc2)nn1	TTR transcr act 12 | HuH7 TTR inh 18 | TTR up confirm inactive
O=[N+]([O-])c1cccc(-c2nc(-c3ccccn3)no2)c1	none
COc1ccc(C(=O)Nc2cc(Cl)c(Br)cc2C(=O)O)cc1	none
C[C@H]1C(=O)N2[C@@H](C[C@]3(c4c[nH]c5ccccc45)c4ccccc4N(S(=O)(=O)c4ccccc4)[C@H]23)C(=O)N1C	none
CCSc1nc2ccccc2n1CC(N)=O	none
O=C1[C@H]2[C@@H](/C=C/c3ccccc3)N3C(=O)CN(CCO)C(=O)[C@@]3(Cc3ccccc3)[C@H]2C(=O)N1c1ccccc1	none
Cc1nc(SCCC(C)C)c([N+](=O)[O-])[nH]1	none
CN(Cc1ccccc1)C(=O)OCc1cn(Cc2ccccc2C(F)(F)F)nn1	none
CCOC(=O)[C@]12CCCC=C1N(Cc1ccc(OC)cc1)C(=O)[C@@H]2CC(=O)N1CCCC1	none
COC(=O)c1cn(-c2ccccc2)nc1-c1ccc(OC)cc1	none
CCOCCCn1c(SCC(=O)Nc2ccc(OC)cc2)nc2ccccc2c1=O	none
Cc1ccc(N(CC(=O)NC(C)(C)C)C(=O)CCC(=O)Nc2nccs2)cc1C	TTR transcr act 9.7 | HuH7 TTR inh inactive | TTR up confirm inactive
COC(=O)C1CN(CC(C)C)CCS(=O)(=O)N1Cc1cccc(Cl)c1 (stereo unspecified)	none
CC(C)C[C@H](NC1(C(=O)NC2CCCCC2)CCN(C)CC1)C(=O)NCC(c1ccccc1)c1ccccc1	none
Cc1ccc(N(CC(=O)NC(C)C)C(=O)CCC(=O)Nc2nccs2)cc1	none
COc1ccc(CNC(=O)C(OC(=O)c2ccco2)c2ccccc2F)cc1 (stereo unspecified)	none
CCOC(=O)C1=C(CS(=O)(=O)c2ccccc2)NC(=O)NC1c1ccccc1 (stereo unspecified)	none
C[C@H]1[C@@H](NC(=O)c2cccc(N(C)C)c2)CC[C@@]23CCCN2C(=O)CCC[C@@H]13	none
CC(=O)c1cccc(NC(=O)CN(c2ccccc2)S(C)(=O)=O)c1	TTR transcr act 11.6 | HuH7 TTR inh inactive | TTR up confirm inactive
O=C(OCc1ccccc1)c1cn(-c2ccccc2)nc1-c1ccncc1	TTR transcr act 18 | HuH7 TTR inh inactive | TTR up confirm inactive
CC(=O)c1ccc(NC(=O)NNS(=O)(=O)c2ccc(F)cc2)cc1	none
N#Cc1ccc(Cn2ccc3ccc(-c4ccc5ccn(Cc6ccc(C#N)cc6)c5c4)cc32)cc1	none
COC(=O)[C@]12C[C@H](CC(=O)NCC34CC5CC(CC(C5)C3)C4)C(=O)N(Cc3cccc4ccccc34)C1=C[C@H](COCc1ccccc1)O[C@@H]2C	none
O=C(Nc1c(-c2ccc(C(F)(F)F)cc2)nc2ncccn12)c1ccccc1	none
O=C(NC1CCCCN(Cc2ccc(Cl)cc2)C1=O)c1ccc2ccccc2c1 (stereo unspecified)	none
CC(Oc1cccc2cccnc12)C(=O)N/N=C/c1ccc2c(c1)OCO2 (stereo unspecified)	TTR transcr act 13 | HuH7 TTR inh inactive | TTR up confirm inactive
CCOC(=O)c1ccccc1NC(=O)C=C(C)C	none
